Test results taken from PubChem BioAssay AID626 (Vanderbilt High Throughput Screening Facility, 2007).
In all, about 64,000 compounds went through this assay and about 1,900 (3%) were called active.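 How the source made its calls: active means fluorescence rise, raw or as B-score row- and column-corrected plate score, outside the 99.7% band of its plate's samples, either direction; inactive means the rest.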 Only a selection was taken, and actives are over-represented in it overall.

system: Muscarinic acetylcholine receptor M1; experiment: direct activation of M1 receptor calcium signal – CHO-M1 cells, Fluo-4 calcium, agonist mode, primary screen (AID 626); settings: Fluo-4 calcium fluorescence, at 10 µM, hits give high values

B-score, active:
O=C(Nc1cccc(-c2nnc(-c3ccccc3)o2)c1)C1CCCO1 (centres undefined) 8.44
CCN(CC)c1ccc2oc(=O)c(C)nc2c1 19.1
CC1CCCC(C)N1C(=O)CN1CCN(c2nc(-c3ccc(F)cc3)cs2)CC1 (centres undefined) 2.64
O=C(Nc1nc(-c2ccc3c(c2)OCO3)cs1)c1ccncc1 5.34
COc1ccc(CCn2c(-c3ccco3)nc3nc4ccccc4nc32)cc1OC 5.87
Cc1cc2cc(CN(Cc3cccs3)Cc3nnnn3CC3CCCO3)c(=O)[nH]c2cc1C (centres undefined) 6.85
O=C(COC(=O)CCc1c[nH]c(=O)[nH]1)Nc1ccccc1Cl 2.4
CCOc1ccc(CN(Cc2ccco2)C(c2cccs2)c2nnnn2C(C)(C)C)cc1 (centres undefined) 17.1
CCCOc1ccccc1C1CC(=O)Nc2cc3c(cc21)OCO3 (centres undefined) 4.33
COc1ncnc2c1N=C1CC(C)(C)CC(N)=C1S2 39.7
O=C(Nc1cccc(NC(=O)N2CCN(c3ccccc3)CC2)c1)N1CCN(c2ccccc2)CC1 5.66
CC(C)(C)c1cc(CN2CCN(CCC#N)CC2)cc(C(C)(C)C)c1O 25.1
COc1ccccc1Oc1ccc(S(=O)(=O)Nc2cccnc2)cc1 14.6
CC(NC(=O)CSc1nc2c(cc1C#N)CN(C)CC2)c1ccccc1 (centres undefined) 6.81
COc1cc(C(=O)Nc2oc(-c3ccccc3)c(-c3ccccc3)c2C#N)cc(OC)c1OC 3.33
O=C(Cn1cc(C(=O)c2cccs2)c2ccccc21)NCc1cccs1 5.61
CC(=O)OC(C)C[N+](C)(C)C (centres undefined) 53.8
CCOc1ccc2[nH]c(=O)c(CN(Cc3nnnn3Cc3ccccc3)CC3CCCO3)cc2c1 (centres undefined) 3.01
Cc1cc(NC(=O)COc2ccc(Cl)cc2Cl)n(CCC#N)n1 -2.93

B-score, inactive:
Cc1cc(C)n(C(=O)c2ccc(C)c(S(=O)(=O)N3CCOCC3)c2)n1 -0.672
CCOC(=O)C1CCN(C(=O)C2CCN(S(=O)(=O)c3c(C)noc3C)CC2)CC1 -0.00598
Cc1cccc2cc(CN(Cc3nnnn3Cc3ccccc3)C3CCCC3)c(=O)[nH]c12 0.299
CC(=O)N1CCN(C(=O)c2cccc(S(=O)(=O)Nc3ccc(C)cc3)c2)CC1 0.272
CCOC(=O)c1ccc(Nc2cc(C)nc3nc(C)nn23)cc1 -0.0395
COc1ccccc1OCCC(=O)OCC(=O)NC(=O)NC(C)(C)C -0.0604
COc1ccc(CN(C(=O)c2cccs2)c2nccs2)cc1OC -0.233
Cn1c(=O)c(=O)n(C)c2cc(S(=O)(=O)NCCc3ccccc3)ccc21 0.704
Cc1cc(=O)n2nc(N3CCCC(C(=O)NCCC4=CCCCC4)C3)sc2n1 (centres undefined) -0.152
CCOC(=O)c1cc(-c2ccc(Cl)s2)nc2c1c(C)nn2C 0.0112
O=C(Nc1nc(-c2ccncc2)cs1)C1COc2ccccc2O1 (centres undefined) -1.04
CN1CCCC(OC(=O)COc2ccc(Br)cc2)C1 (centres undefined) 2.29
COCC(C)n1c(SCc2ccc(C(=O)OC)o2)nc2ccccc2c1=O (centres undefined) 1.47
CCc1ccc(N(CC)c2ncnc3nc[nH]c23)cc1 0.205
c1cnc(NC2C3CC4CC(C3)CC2C4)nc1 (centres undefined) 2.24
CCOc1ccc(NCCC(=O)c2ccc3c(c2)OCO3)cc1 -0.0168
Cc1cccc2cc(C#N)c(N3CCCC3)nc12 1.26
O=S(=O)(Nc1ccc2nc(-c3ccco3)[nH]c2c1)c1ccccc1 -0.0329
CCOC(=O)c1ccc(NC(=O)Cn2nnc(-c3ccc(C)cc3)n2)cc1 -0.837
CNC(=O)c1c(NC(=O)c2ccc(S(=O)(=O)N3CCOCC3)cc2)sc2c1CCC2 -0.0829
CCOC(=O)CSc1nc2c(c(=O)n(C)c(=O)n2C)n1Cc1ccccc1F -0.066
CN1CCN(S(=O)(=O)c2ccc3[nH]cc(C(=O)O)c(=O)c3c2)CC1 0.537
CCOc1ccc(S(=O)(=O)N(CC(=O)O)c2ccccc2)cc1 0.254
CSCCC(NC(=O)c1ccc(=O)n(C)n1)c1nc2ccccc2[nH]1 (centres undefined) -1.57
C/C(Cl)=C\Cn1c(Nc2cccc(C)c2)nc2c1c(=O)n(C)c(=O)n2C 0.177
Cn1c(=NC(=O)CSCC(=O)N2CCCCC2)sc2ccccc21 -0.071
COC(=O)c1ccc(CSc2ccccc2C)o1 -0.274
Clc1ccc(CSc2nnc([C@@H]3CCCN3)o2)cc1 -0.196
CC1=NC2(CCCc3c2no[n+]3[O-])N(O)C1(C)C (centres undefined) -0.303
COc1cc2c(cc1NC(=O)CN1CCN(S(=O)(=O)c3ccc(F)cc3)CC1)oc1ccccc12 -1.04
CCOc1cccc(/C(O)=C2/C(=O)C(=O)N(CCOC)C2c2ccncc2)c1 (centres undefined) -0.0327
O=C(Nc1c(-c2ccccc2)nc2c(Br)cc(Br)cn12)c1ccco1 1.35
CCOc1ccc(Nc2oc(Cc3ccccc3)nc2C#N)cc1 0.194
COc1ccc(Cn2nnc3c(=O)[nH]c(C4CCN(C(=O)c5ccccc5Cl)CC4)nc32)cc1 -0.0421
COC(=O)c1cn(-c2ccccc2)nc1-c1cccnc1 -1.56
O=C(c1cn(-c2ccccc2)nc1-c1cccnc1)N1CCCCC1 0.178
COc1ccccc1N1CCN(C(=O)c2cc(-c3ccc(Cl)c(Cl)c3)on2)CC1 -0.0802
O=C(Nc1ccncc1)c1cc2ccccc2o1 -0.306
Cc1cc(C(F)(F)F)c(C#N)c(SCC(=O)NC2CC2)n1 0.0289
CN(C)c1ccc(NC(=O)c2ccncc2)c2ccccc12 0.268
CN(C)CCCNc1c2c(c(C#N)c3nc4ccccc4n13)CCC2 0.715
C1=C(CCNc2ncnc3c2cnn3-c2ccccc2)CCCC1 0.14
CS(=O)(=O)N(Cc1nc2sc3c(c2c(=O)[nH]1)CCCC3)C1CCCCC1 -0.0154
CCOc1ccc(C2C(C(=O)O)c3ccccc3C(=O)N2CCN2CCOCC2)cc1 (centres undefined) 0.0396
CCOC(=O)N1CCN(C(=O)CSc2nnc(-c3c[nH]c4ccccc34)n2CCOC)CC1 0.791
COc1ccc(S(=O)(=O)N2CCC(C(=O)N3CCc4ccccc4C3)CC2)cc1OC 0.201
COc1ccccc1-n1nnnc1S(=O)(=O)Cc1ccc(Cl)cc1 0.986
OCc1nc(CO)n(Cc2ccccc2)n1 -0.345
CN(C)S(=O)(=O)c1cccc(C(=O)Nc2cccnc2)c1 0.0444
COc1ccc(NC(=O)C2CCCN(S(=O)(=O)c3cccc4cccnc34)C2)cc1 (centres undefined) 0.324
O=C(NCCN1CCOCC1)c1c(F)c(F)c(F)c(F)c1F 0.102
CC(C)(C)Nc1c(N)c(=O)oc2ccccc12 0.371
Cc1cc(NC(=O)COC(=O)c2ccc(F)c(S(=O)(=O)N3CCOCC3)c2)no1 0.164
COc1cc(-c2nc(-c3ccncc3)no2)cc(OC)c1OC -0.116
Cc1nc2ccccc2c2oc(C(=O)NCCCN3CCC(C)CC3)cc12 0.3
COc1ccccc1CNC(=O)C1CCCN(S(=O)(=O)c2cccc3cccnc23)C1 (centres undefined) 0.00364
COC(=O)Cn1cc(C(=O)c2cccs2)c2ccccc21 -0.298
O=C(OCCO)c1cc(Cl)c(C(=O)OCCO)cc1Cl 0.283
COc1ccc(CNC(=O)c2cc3c(=O)n4ccccc4nc3n(CC3CCCO3)c2=N)cc1 (centres undefined) 0.00619
O=C(CN(Cc1ccccc1)C(=O)c1ccc2c(c1)OCCO2)NCc1ccc2c(c1)OCO2 0.89
CCc1ccc(Nc2ncc3c(n2)CC(c2ccco2)CC3=O)cc1 (centres undefined) 0.24
CCC(=O)Nc1ccc(C(=O)Nc2ccc3c(c2)C(=O)N(CC2CCCO2)C3=O)cc1 (centres undefined) 0.81
COC(=O)c1ccccc1NC(=O)c1cncc(Br)c1 0.529
COC(=O)c1ccccc1NC(=O)CN(Cc1ccccc1)S(C)(=O)=O 0.117
COc1cc(OC)cc(C(=O)NCCSCc2ccco2)c1 -0.317
O=c1c2ccccc2nc(CSc2nnnn2-c2ccccc2)n1-c1ccccc1 -1.38
CCS(=O)(=O)N1CCCC(C(=O)NCCCN(C)Cc2ccccc2)C1 (centres undefined) 0.0256
CC1(C)CC(O)C(CCC(O)c2ccccc2)C(C)(C)N1 (centres undefined) 2.64
Cc1cc(C)c2cc(CN(Cc3cccs3)Cc3nnnn3CC3CCCO3)c(=O)[nH]c2c1 (centres undefined) -0.2
CCOc1ccc2[nH]c(=O)c(CN(Cc3nnnn3CCc3ccccc3)CC3CCCO3)cc2c1 (centres undefined) 1.96
CCNS(=O)(=O)c1ccc(NC(=O)Nc2cccc(OC)c2)cc1 2.45
COc1ccc(OC)c(S(=O)(=O)Nc2ccccc2F)c1 -0.55
N#Cc1nc(-c2ccc(OCc3ccccc3)cc2)oc1NCCCN1CCOCC1 1.06
COc1ccccc1NC(=O)CSc1nc2sc(C)c(C)c2c(=O)n1Cc1ccco1 -1.75
O=C(CSc1nc2ccccc2o1)N1CCN(c2ccccc2)CC1 -0.706
